This passage reports binding signal results from paper PMC7862700, “An all-to-all approach to the identification of sequence-specific readers for epigenetic DNA modifications on cytosine”.

Assay in all cases: DAPPL (digital affinity profiling via proximity ligation, sequencing); 10 mM Tris-HCl pH 7.5, 50 mM NaCl, 1 mM DTT, 4% glycerol, room temperature, 30 min; GST-TFs on glutathione beads, 16-mer random dsDNA library, 0.1% formaldehyde crosslink after washing; high values mean tight binding
In one assay the target is T1, FEV (Homo sapiens, UniProt Q99581 1-238).
T1 sequence: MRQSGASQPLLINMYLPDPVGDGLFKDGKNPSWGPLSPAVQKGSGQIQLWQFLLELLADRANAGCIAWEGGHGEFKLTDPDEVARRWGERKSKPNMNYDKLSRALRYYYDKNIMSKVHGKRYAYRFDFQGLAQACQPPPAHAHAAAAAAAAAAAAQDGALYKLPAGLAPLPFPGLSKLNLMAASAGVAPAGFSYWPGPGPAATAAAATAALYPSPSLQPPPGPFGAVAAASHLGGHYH
The settings on record: protein: recombinant; tags: N-terminal GST; dsDNA, one strand shown. The procedure, abridged: (§1)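 Binding signal is defined as a hexamer's read frequency for one factor over its frequency for the tag-only sample. To obtain reads, GST-fused human transcription factors were expressed in yeast, captured on glutathione beads, barcoded with DNA and pooled with that sample. Pools met 200 nmole of a 16-mer random double-stranded DNA library in Tris/NaCl/DTT/glycerol buffer for 30 min at room temperature before washing, 0.1% formaldehyde crosslinking, proximity ligation (BsaI/T4 ligase, 1 h, 37 °C), PCR and Illumina NextSeq500 sequencing.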

The next assay addresses ETV5 (Homo sapiens, UniProt P41161 1-510). The settings on record: protein: recombinant; tags: N-terminal GST; dsDNA, one strand shown. The procedure, abridged:
as §1

In another assay the target is HSF1 (Homo sapiens, UniProt Q00613 1-529). The note with it: protein: recombinant; tags: N-terminal GST; chain copies: 3; dsDNA, one strand shown. A digest of the protocol:
as §1

The target of another assay is T2, SPIC (Homo sapiens, UniProt Q8N5J4 1-248).
T2 sequence: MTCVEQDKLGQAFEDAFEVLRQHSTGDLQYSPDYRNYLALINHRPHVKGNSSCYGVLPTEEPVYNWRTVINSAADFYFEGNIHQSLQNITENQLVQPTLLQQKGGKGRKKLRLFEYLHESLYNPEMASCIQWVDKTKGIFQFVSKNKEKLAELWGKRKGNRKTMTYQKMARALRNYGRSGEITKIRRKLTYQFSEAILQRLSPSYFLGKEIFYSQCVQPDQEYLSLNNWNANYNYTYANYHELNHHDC
The note with it: protein: recombinant; tags: N-terminal GST; dsDNA, one strand shown. A digest of the protocol: as §1

The target in the next assay is ELF4 (Homo sapiens, UniProt Q99607 1-663). The settings on record: protein: recombinant; tags: N-terminal GST; dsDNA, one strand shown. A digest of the protocol:
as §1

The next assay deals with T3, ELK4 (Homo sapiens, UniProt P28324-2 1-405).
T3 sequence: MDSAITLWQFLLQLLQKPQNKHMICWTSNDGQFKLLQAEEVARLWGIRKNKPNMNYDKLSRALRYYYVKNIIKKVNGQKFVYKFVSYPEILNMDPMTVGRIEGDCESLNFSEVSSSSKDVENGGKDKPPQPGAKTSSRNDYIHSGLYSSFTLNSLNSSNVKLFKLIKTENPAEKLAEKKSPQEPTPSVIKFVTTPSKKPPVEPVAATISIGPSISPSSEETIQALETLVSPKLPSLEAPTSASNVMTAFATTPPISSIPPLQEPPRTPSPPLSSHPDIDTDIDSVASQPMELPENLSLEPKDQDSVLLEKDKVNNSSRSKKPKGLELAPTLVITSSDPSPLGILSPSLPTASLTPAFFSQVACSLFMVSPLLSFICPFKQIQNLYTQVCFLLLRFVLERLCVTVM
The note with it: protein: recombinant; tags: N-terminal GST; dsDNA, one strand shown. The procedure, abridged:
as §1

In a further assay the target is T4, ETV2 (Homo sapiens, UniProt O00321 1-342).
T4 sequence: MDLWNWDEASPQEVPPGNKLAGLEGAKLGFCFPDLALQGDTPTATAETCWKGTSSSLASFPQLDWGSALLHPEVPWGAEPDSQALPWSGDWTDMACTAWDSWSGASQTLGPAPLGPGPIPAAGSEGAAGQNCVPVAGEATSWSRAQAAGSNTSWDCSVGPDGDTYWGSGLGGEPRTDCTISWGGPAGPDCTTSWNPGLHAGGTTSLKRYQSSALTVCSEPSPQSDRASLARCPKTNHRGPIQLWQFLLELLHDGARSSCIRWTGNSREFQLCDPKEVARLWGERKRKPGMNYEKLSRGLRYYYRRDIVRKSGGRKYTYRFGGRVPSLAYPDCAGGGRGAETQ
The note with it: protein: recombinant; tags: N-terminal GST; dsDNA, one strand shown. The procedure, abridged:
as §1

The target of a further assay is T5, ELF3 (Homo sapiens, UniProt P78545 1-371).
T5 sequence: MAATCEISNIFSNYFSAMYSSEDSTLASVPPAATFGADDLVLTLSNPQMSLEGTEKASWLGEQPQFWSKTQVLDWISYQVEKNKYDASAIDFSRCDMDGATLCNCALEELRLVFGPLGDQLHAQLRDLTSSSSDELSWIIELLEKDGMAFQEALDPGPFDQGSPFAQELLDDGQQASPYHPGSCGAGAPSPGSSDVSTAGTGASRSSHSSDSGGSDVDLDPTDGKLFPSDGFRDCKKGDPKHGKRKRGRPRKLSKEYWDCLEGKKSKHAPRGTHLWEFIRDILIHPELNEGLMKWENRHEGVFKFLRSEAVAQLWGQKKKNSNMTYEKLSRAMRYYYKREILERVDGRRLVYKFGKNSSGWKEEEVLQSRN
The settings on record: protein: recombinant; tags: N-terminal GST; dsDNA, one strand shown. A digest of the protocol:
as §1

The target of the next assay is CRX (Homo sapiens, UniProt O43186 1-299). The note with it: protein: recombinant; tags: N-terminal GST; dsDNA, one strand shown. A digest of the protocol:
as §1

For the next assay, the target named is ETV1 (Homo sapiens, UniProt P50549 1-477). The note with it: protein: recombinant; tags: N-terminal GST; dsDNA, one strand shown. A digest of the protocol:
as §1

Another assay concerns the target T6, ERF (Homo sapiens, UniProt P50548 1-548).
T6 sequence: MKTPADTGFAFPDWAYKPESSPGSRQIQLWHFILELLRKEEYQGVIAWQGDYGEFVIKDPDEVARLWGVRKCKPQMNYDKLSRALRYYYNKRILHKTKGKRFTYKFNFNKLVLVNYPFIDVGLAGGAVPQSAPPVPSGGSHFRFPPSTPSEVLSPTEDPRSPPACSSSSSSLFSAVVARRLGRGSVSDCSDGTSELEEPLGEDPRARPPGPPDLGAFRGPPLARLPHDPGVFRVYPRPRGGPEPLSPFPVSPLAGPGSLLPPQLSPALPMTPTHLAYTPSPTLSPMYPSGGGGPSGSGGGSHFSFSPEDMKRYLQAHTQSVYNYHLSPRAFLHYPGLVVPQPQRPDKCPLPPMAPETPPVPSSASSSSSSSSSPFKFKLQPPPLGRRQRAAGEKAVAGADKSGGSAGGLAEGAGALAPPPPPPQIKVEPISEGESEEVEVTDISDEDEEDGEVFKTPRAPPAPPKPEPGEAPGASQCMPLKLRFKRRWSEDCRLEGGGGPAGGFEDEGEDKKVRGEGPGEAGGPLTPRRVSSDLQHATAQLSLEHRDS
The settings on record: protein: recombinant; tags: N-terminal GST; dsDNA, one strand shown. A digest of the protocol:
as §1

A further assay addresses T7, ETV3L (Homo sapiens, UniProt Q6ZN32 1-361).
T7 sequence: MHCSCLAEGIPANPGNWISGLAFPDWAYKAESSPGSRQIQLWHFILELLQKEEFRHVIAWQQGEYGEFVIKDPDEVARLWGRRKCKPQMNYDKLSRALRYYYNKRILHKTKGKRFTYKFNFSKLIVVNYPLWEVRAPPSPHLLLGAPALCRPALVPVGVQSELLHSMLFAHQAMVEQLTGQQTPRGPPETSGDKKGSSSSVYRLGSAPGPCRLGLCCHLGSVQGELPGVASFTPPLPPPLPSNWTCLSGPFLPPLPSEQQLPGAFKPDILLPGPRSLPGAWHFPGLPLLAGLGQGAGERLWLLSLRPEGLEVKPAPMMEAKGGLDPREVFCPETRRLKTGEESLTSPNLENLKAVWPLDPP
The settings on record: protein: recombinant; tags: N-terminal GST; dsDNA, one strand shown. A digest of the protocol:
as §1

A further assay deals with T8, ETS2 (Homo sapiens, UniProt P15036 1-469).
T8 sequence: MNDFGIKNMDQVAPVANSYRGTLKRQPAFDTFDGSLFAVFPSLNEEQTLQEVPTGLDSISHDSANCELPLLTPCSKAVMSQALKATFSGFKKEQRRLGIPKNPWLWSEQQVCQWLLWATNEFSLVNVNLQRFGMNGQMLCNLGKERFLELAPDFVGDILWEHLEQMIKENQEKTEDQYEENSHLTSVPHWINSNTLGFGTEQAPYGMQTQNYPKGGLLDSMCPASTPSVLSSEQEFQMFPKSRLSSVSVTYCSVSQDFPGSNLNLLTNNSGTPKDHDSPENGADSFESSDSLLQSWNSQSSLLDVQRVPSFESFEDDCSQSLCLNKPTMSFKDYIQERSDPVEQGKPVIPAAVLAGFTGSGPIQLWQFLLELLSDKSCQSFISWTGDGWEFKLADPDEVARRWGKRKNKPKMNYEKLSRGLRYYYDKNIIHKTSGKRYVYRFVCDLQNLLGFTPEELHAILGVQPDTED
The note with it: protein: recombinant; tags: N-terminal GST; dsDNA, one strand shown. The procedure, abridged:
as §1

In the next assay the target is T9, SPDEF (Homo sapiens, UniProt O95238 1-335).
T9 sequence: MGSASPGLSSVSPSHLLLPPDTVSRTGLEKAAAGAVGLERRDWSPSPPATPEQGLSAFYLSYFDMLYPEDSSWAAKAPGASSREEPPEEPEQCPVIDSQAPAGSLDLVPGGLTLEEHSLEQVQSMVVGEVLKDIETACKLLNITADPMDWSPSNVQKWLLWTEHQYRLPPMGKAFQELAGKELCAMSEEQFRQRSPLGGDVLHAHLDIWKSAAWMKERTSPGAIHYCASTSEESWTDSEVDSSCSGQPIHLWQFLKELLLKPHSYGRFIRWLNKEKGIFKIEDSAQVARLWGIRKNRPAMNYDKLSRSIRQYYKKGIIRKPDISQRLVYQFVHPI
The settings on record: protein: recombinant; tags: N-terminal GST; dsDNA, one strand shown. A digest of the protocol: as §1

The target in another assay is T10, ETV7 (Homo sapiens, UniProt Q9Y603 1-341).
T10 sequence: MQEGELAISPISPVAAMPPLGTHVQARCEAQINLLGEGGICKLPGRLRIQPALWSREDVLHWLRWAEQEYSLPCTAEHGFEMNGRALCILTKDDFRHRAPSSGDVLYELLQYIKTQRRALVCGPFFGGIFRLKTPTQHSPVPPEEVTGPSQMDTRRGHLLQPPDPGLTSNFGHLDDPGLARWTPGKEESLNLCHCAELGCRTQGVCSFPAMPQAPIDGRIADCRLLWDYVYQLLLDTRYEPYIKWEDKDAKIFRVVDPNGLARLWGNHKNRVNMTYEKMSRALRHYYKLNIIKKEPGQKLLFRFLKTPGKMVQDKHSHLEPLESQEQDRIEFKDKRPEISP
The note with it: protein: recombinant; tags: N-terminal GST; dsDNA, one strand shown. The procedure, abridged:
as §1

The target of the next assay is T11, ELF5 (Homo sapiens, UniProt Q9UKW6-2 1-255).
T11 sequence: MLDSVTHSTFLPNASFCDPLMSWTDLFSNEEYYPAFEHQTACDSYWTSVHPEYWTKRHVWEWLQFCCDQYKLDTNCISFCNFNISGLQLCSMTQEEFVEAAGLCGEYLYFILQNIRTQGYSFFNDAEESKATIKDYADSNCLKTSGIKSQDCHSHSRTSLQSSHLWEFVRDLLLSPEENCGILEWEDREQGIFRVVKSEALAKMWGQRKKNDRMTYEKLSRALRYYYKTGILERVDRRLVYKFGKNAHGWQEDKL
The note with it: protein: recombinant; tags: N-terminal GST; dsDNA, one strand shown. A digest of the protocol:
as §1

For another assay, the target named is T12, ETV3 (Homo sapiens, UniProt P41162-2 1-143).
T12 sequence: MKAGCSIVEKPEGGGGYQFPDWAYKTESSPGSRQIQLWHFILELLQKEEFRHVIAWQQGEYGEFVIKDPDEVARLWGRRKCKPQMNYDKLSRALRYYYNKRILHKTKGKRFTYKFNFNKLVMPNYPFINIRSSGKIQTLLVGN
The settings on record: protein: recombinant; tags: N-terminal GST; dsDNA, one strand shown. The procedure, abridged: as §1

The target of another assay is ETV6 (Homo sapiens, UniProt P41212 1-452). The settings on record: protein: recombinant; tags: N-terminal GST; dsDNA, one strand shown. The procedure, abridged: as §1
Sequence of ETV6 (P41212 whole entry): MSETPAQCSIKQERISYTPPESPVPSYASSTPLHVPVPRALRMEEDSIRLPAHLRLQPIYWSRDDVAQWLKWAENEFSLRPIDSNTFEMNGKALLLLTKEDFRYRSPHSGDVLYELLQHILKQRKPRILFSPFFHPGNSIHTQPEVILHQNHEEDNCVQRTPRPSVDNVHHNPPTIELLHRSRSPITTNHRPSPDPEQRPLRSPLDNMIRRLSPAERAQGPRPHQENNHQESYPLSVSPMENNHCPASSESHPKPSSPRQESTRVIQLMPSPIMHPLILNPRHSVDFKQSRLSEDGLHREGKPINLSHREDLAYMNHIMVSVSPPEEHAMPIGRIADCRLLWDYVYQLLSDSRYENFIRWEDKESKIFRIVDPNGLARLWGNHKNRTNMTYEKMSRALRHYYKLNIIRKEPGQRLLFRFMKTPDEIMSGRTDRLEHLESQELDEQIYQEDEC

Sequence of CRX (O43186 whole entry): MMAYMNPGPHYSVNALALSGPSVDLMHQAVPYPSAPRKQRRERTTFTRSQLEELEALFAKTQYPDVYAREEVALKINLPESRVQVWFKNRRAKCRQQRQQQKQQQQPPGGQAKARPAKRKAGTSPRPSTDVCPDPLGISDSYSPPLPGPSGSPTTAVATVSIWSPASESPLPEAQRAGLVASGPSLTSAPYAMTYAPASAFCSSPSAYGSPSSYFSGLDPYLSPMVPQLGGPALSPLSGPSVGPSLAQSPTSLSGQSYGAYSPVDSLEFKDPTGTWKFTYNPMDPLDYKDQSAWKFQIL
Sequence of ELF4 (Q99607 whole entry): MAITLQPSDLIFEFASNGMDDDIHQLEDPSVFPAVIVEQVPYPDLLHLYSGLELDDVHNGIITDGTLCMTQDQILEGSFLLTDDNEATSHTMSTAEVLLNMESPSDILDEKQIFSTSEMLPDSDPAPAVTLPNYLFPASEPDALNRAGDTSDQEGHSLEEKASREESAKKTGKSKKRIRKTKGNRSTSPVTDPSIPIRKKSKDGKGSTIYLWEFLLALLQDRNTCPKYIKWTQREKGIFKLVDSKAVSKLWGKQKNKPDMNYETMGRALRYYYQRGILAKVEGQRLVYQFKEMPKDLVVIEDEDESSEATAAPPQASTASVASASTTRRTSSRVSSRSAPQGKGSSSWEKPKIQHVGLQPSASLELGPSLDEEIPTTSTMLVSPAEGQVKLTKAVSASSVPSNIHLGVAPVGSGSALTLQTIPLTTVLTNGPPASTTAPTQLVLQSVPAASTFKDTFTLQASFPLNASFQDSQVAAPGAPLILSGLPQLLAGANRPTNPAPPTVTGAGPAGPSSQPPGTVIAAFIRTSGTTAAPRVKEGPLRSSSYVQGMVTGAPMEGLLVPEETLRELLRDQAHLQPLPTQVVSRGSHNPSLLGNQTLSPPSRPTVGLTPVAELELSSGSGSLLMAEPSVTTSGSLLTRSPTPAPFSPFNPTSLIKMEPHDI
Sequence of HSF1 (Q00613 whole entry): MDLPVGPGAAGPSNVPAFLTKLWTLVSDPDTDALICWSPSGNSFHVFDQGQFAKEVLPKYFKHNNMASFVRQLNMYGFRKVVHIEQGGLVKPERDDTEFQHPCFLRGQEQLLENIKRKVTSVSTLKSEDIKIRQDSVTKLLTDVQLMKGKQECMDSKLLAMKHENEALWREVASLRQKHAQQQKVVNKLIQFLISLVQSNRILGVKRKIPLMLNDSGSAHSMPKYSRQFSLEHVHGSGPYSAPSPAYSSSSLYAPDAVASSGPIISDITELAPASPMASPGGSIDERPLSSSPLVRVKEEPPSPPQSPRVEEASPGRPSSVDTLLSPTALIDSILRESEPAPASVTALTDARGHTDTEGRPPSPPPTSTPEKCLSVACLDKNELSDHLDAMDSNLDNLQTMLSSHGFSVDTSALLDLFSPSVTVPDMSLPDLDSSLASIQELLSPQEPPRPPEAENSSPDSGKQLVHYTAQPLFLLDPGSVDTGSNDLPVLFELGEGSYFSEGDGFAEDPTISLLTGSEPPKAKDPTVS
Sequence of ETV1 (P50549 whole entry): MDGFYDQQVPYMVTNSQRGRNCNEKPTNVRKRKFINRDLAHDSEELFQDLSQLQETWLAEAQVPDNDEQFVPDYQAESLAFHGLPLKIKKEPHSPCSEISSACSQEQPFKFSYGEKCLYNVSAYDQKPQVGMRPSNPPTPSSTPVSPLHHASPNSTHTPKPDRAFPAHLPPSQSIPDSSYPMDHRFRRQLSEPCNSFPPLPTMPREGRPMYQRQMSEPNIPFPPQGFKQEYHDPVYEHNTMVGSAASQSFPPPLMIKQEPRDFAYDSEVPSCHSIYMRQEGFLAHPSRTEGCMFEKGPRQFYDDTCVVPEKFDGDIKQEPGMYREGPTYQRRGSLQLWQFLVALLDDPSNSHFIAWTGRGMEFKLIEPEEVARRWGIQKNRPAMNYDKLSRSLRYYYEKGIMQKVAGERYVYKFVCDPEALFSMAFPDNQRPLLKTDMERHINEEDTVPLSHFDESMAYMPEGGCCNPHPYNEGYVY
Sequence of ETV5 (P41161 whole entry): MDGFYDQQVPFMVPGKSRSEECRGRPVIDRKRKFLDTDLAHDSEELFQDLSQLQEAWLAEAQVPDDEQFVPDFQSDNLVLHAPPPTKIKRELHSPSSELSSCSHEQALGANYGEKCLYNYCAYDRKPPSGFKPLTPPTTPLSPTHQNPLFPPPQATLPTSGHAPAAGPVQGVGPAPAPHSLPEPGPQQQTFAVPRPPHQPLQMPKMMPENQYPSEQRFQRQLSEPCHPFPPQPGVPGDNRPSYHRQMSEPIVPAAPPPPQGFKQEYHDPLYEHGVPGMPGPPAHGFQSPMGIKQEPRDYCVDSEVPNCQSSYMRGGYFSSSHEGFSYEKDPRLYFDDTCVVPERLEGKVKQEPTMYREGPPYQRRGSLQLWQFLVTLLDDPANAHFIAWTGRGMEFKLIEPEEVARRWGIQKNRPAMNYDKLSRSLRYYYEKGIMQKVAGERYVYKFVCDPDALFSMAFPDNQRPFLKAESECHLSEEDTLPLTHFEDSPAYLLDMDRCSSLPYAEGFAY

For the sequence TCTTCT, the binding signal is 1.16 fold enrichment (6-mer frequency, TF over GST control) in the assay with FEV; 1.14 fold enrichment (6-mer frequency, TF over GST control) in the assay with ETV5; 2.17 fold enrichment (6-mer frequency, TF over GST control) in the assay with HSF1; 1.31 fold enrichment (6-mer frequency, TF over GST control) with SPIC; 1.16 fold enrichment (6-mer frequency, TF over GST control) with ELF4; 1.26 fold enrichment (6-mer frequency, TF over GST control) with ELK4. In addition, the binding signal with ETV2 is 1.22 fold enrichment (6-mer frequency, TF over GST control); with ELF3, 1.31 fold enrichment (6-mer frequency, TF over GST control); in the assay with CRX it was 1.59 fold enrichment (6-mer frequency, TF over GST control); with ETV1, 1.25 fold enrichment (6-mer frequency, TF over GST control); with ERF, 1.24 fold enrichment (6-mer frequency, TF over GST control); with ETV3L, 1.29 fold enrichment (6-mer frequency, TF over GST control). Also, the binding signal is 1.23 fold enrichment (6-mer frequency, TF over GST control) with ETS2; 1.16 fold enrichment (6-mer frequency, TF over GST control) in the assay with SPDEF; 1.06 fold enrichment (6-mer frequency, TF over GST control) with ETV7; 1.19 fold enrichment (6-mer frequency, TF over GST control) with ELF5; 1.25 fold enrichment (6-mer frequency, TF over GST control) with ETV3; 1.29 fold enrichment (6-mer frequency, TF over GST control) with ETV6.
